Among all 13,000 compounds or so, about 3,200 (25%) showed an effect of 50% or more. The list shows a part of the results.
tested on: P. falciparum stage V gametocytes; set-up: BacTiter-Glo ATP luminescence viability of purified stage V gametocytes in 384-well plates, per cent inhibition versus DMSO; details: 48 h, 5 µM; inhibitor

| SMILES | % Inhibition [%] |
| --- | --- |
| O=C(Cc1cccc(Cl)c1)Nc1cccc(-c2c[nH]c3nc(Nc4cccc(O)c4)ncc23)c1 [TCMDC-134681] | -6.738 |
| Cc1cccc2c(N=NC(=S)N(C)C)c(O)[nH]c12 [TCMDC-137626] | -58.93 |
| CC(O)C1CCCCN1C(=O)c1cccc(-c2ccc(-c3nc4ccccc4[nH]3)s2)c1 (stereo not shown) [TCMDC-132332] | 27.09 |
| O=[N+]([O-])c1ccccc1/C=N/Nc1ccnc2ccc(C(F)(F)F)cc12 [TCMDC-142044] | -33.57 |
| Cc1cccc2nc(-c3cccc(-c4ccc(C(=O)NCc5ccccc5S(C)(=O)=O)cc4)c3)[nH]c12 [TCMDC-132505] | 5.091 |
| COc1ccc(C=CC(=O)N2CCC(CN3CCC(c4c[nH]c5ccccc45)CC3)CC2)cc1OC [TCMDC-139944] | -13.45 |
| CO/C(=C\C=C/c1cc2cc(Cl)c(Cl)cc2[nH]1)C(=O)NC1CC(C)(C)N(C)C(C)(C)C1 [TCMDC-139106] | -40.37 |
| O=S(=O)(Nc1ccc(CCN2CCCCC2CCN2CCCC2)cc1)c1ccc(-c2ccccc2)cc1 (stereo not shown) [TCMDC-134095] | 70.29 |
| C=C[C@H]1CN(CCCCCCC)CC[C@H]1CC(O)Cc1ccnc2cc(O)c(OC)cc12 (stereo partly shown) [TCMDC-139963] | 16.88 |
| CS(=O)(=O)N1CC2(CCN(CCC(NC(=S)Nc3ccccc3)c3ccc(Cl)c(Cl)c3)CC2)c2ccccc21 (stereo not drawn) [TCMDC-141770] | 57.16 |
| CCC[C@@H]([C@@H](CC1CCCCC1)C(=O)N[C@H](C(=O)Nc1nccs1)C(C)(C)SCCNC(=O)OCC)N(O)C=O [TCMDC-137778] | 36.34 |
| Fc1ccc2[nH]c(-c3cccc(-c4ccc(CNCc5cnn(-c6ccccc6)n5)cc4)c3)nc2c1.O=C(O)C(F)(F)F [TCMDC-132973] | -12.58 |
| CCCCN1Cc2c(n(CC(=O)Nc3ccccc3)c3cc(-c4ccccc4)nn3c2=O)C1=O [TCMDC-125585] | -0.9231 |
| NC1=NC(c2ccccc2)N(c2ccccc2)C(N)=N1 (stereo not drawn) [TCMDC-123669] | -71.64 |
| C[C@@H](NC(=O)NC(CCN1CCC2(CC1)CN(S(C)(=O)=O)c1ccccc12)c1ccc(Cl)c(Cl)c1)c1ccccc1 (stereo partly drawn) [TCMDC-141767] | 25.06 |
| O=C(/C=C/c1ccc(Cl)c(Cl)c1)NCCCCCN1CCCN(C(=O)Nc2cccc(Cl)c2)CC1 [TCMDC-135749] | -36.61 |
| COc1ccc(S(=O)(=O)NC2CCN(CCCOc3ccnc4cc(Cl)ccc34)C2)cc1OC (stereo not drawn) [TCMDC-136146] | -25.22 |
| O=C(Nc1ccc(-c2cccc(-c3nc4ccc(C(F)(F)F)cc4[nH]3)c2)cc1)c1ccncc1 [TCMDC-136964] | -22.85 |
| Cc1ccc(S(=O)(=O)N(C)c2ccccc2C(=O)Nc2ccccc2Oc2ccccc2)cc1 [TCMDC-125068] | 52.2 |

— paper PMC4552634, “A New Set of Chemical Starting Points with Plasmodium falciparum Transmission-Blocking Potential for Antimalarial Drug Discovery” (PLoS ONE, 2015)
